Data published in PMC9911399, “Two distinct binding modes provide the RNA-binding protein RbFox with extraordinary sequence specificity”.
Substitutions are numbered along the chain they refer to; changes in the protein carry UniProt numbers. Whole data set: some 16,000 sequences, median “ka relative to ugcaugu” near 0.0091, cut for the highest 2% near 0.032. For the sample, the highest values were picked, then their nearest neighbours and some sequences at random.

T1: RBFOX1 RRM (Homo sapiens, UniProt Q9NWB1 109-208)
T1 sequence: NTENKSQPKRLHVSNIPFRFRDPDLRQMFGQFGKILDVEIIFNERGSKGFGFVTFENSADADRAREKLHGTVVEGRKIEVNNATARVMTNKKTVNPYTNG

B1: UCUCUCC (DNA:RNA)
RNA: GGGAGACCGGAAUUCAGAUUGUCCUCUCUCCUUAAAUCCCGUCGUAGCCACCA
DNA 1: CAATCTGAATTCCGGTCTCCC
DNA 2: TGGTGGCTACGACGGGATT
B2: GACACAG (DNA:RNA)
RNA: GGGAGACCGGAAUUCAGAUUGUCCGACACAGUUAAAUCCCGUCGUAGCCACCA
DNA 1: CAATCTGAATTCCGGTCTCCC
DNA 2: TGGTGGCTACGACGGGATT
B3: UCUUGGG (DNA:RNA)
RNA: B1 RNA with C28U, U29G, C30G, C31G
DNA 1: CAATCTGAATTCCGGTCTCCC
DNA 2: TGGTGGCTACGACGGGATT
B4: UCCGCCC (DNA:RNA)
RNA: B1 RNA with U27C, C28G, U29C
DNA 1: CAATCTGAATTCCGGTCTCCC
DNA 2: TGGTGGCTACGACGGGATT
B5: CCGCAGG (DNA:RNA)
RNA: B1 RNA with U25C, U27G, U29A, C30G, C31G
DNA 1: CAATCTGAATTCCGGTCTCCC
DNA 2: TGGTGGCTACGACGGGATT
B6: UGCUACU (DNA:RNA)
RNA: B1 RNA with C26G, U27C, C28U, U29A, C31U
DNA 1: CAATCTGAATTCCGGTCTCCC
DNA 2: TGGTGGCTACGACGGGATT
B7: GGCACCG (DNA:RNA)
RNA: B2 RNA with A26G, A30C
DNA 1: CAATCTGAATTCCGGTCTCCC
DNA 2: TGGTGGCTACGACGGGATT
B8: GGCCACG (DNA:RNA)
RNA: B2 RNA with A26G, A28C, C29A, A30C
DNA 1: CAATCTGAATTCCGGTCTCCC
DNA 2: TGGTGGCTACGACGGGATT
B9: CGGCACG (DNA:RNA)
RNA: B1 RNA with U25C, C26G, U27G, U29A, C31G
DNA 1: CAATCTGAATTCCGGTCTCCC
DNA 2: TGGTGGCTACGACGGGATT
B10: UGGCGGU (DNA:RNA)
RNA: B1 RNA with C26G, U27G, U29G, C30G, C31U
DNA 1: CAATCTGAATTCCGGTCTCCC
DNA 2: TGGTGGCTACGACGGGATT
B11: UGGCGCU (DNA:RNA)
RNA: B1 RNA with C26G, U27G, U29G, C31U
DNA 1: CAATCTGAATTCCGGTCTCCC
DNA 2: TGGTGGCTACGACGGGATT
B12: UGGGCGC (DNA:RNA)
RNA: B1 RNA with C26G, U27G, C28G, U29C, C30G
DNA 1: CAATCTGAATTCCGGTCTCCC
DNA 2: TGGTGGCTACGACGGGATT
B13: CUGGCGG (DNA:RNA)
RNA: B2 RNA with G25C, A26U, C27G, A28G, A30G
DNA 1: CAATCTGAATTCCGGTCTCCC
DNA 2: TGGTGGCTACGACGGGATT
B14: CUGGCGC (DNA:RNA)
RNA: B2 RNA with G25C, A26U, C27G, A28G, A30G, G31C
DNA 1: CAATCTGAATTCCGGTCTCCC
DNA 2: TGGTGGCTACGACGGGATT
B15: UGGGCGG (DNA:RNA)
RNA: B2 RNA with G25U, A26G, C27G, A28G, A30G
DNA 1: CAATCTGAATTCCGGTCTCCC
DNA 2: TGGTGGCTACGACGGGATT
B16: CAGCUCC (DNA:RNA)
RNA: B1 RNA with U25C, C26A, U27G
DNA 1: CAATCTGAATTCCGGTCTCCC
DNA 2: TGGTGGCTACGACGGGATT
B17: AGACUGC (DNA:RNA)
RNA: B1 RNA with U25A, C26G, U27A, C30G
DNA 1: CAATCTGAATTCCGGTCTCCC
DNA 2: TGGTGGCTACGACGGGATT
B18: AGGGAGG (DNA:RNA)
RNA: B2 RNA with G25A, A26G, C27G, A28G, C29A, A30G
DNA 1: CAATCTGAATTCCGGTCTCCC
DNA 2: TGGTGGCTACGACGGGATT
B19: AAGUGUC (DNA:RNA)
RNA: B2 RNA with G25A, C27G, A28U, C29G, A30U, G31C
DNA 1: CAATCTGAATTCCGGTCTCCC
DNA 2: TGGTGGCTACGACGGGATT
B20: UGAGCAU (DNA:RNA)
RNA: B2 RNA with G25U, A26G, C27A, A28G, G31U
DNA 1: CAATCTGAATTCCGGTCTCCC
DNA 2: TGGTGGCTACGACGGGATT

What follows are binders tested against T1, RBFOX1 RRM (assay: EMSA; HiTS-Eq, 1 nM pool, 10 min; buffer printed only for the single-RNA assays: 10 mM Tris pH 7.5, 150 mM NaCl, 3.4 mM EDTA, 0.001% NP-40, 30 C). Conditions: tags: His6 N-terminal (pET28a); label: 5' 32P.
Procedure, shortened: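 Purified wild-type or mutant RbFox RRM at increasing concentrations was equilibrated with 1 nM of 5′-radiolabelled RNA carrying 7 randomized nucleotides for 10 min in 50 µL. Unbound RNA was separated by 8% native PAGE and sequenced. Relative association constants came from read-count changes of each RNA species compared with the control reaction, normalised to the cognate motif.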

Point of comparison: B2, binding signal 0.00906 KA relative to UGCAUGU. Against it:
- B1 — higher, 0.00975 KA relative to UGCAUGU
- B3 — lower, 0.00663 KA relative to UGCAUGU
- B4 — lower, 0.00894 KA relative to UGCAUGU
- B5 — higher, 0.0108 KA relative to UGCAUGU
- B6 — higher, 0.0158 KA relative to UGCAUGU
- B7 — higher, 0.0143 KA relative to UGCAUGU
- B8 — higher, 0.00911 KA relative to UGCAUGU
- B9 — higher, 0.0377 KA relative to UGCAUGU
- B10 — higher, 0.0227 KA relative to UGCAUGU
- B11 — higher, 0.0198 KA relative to UGCAUGU
- B12 — higher, 0.0335 KA relative to UGCAUGU
- B13 — lower, 0.00866 KA relative to UGCAUGU
- B14 — higher, 0.02 KA relative to UGCAUGU
- B15 — higher, 0.0408 KA relative to UGCAUGU
- B16 — lower, 0.00767 KA relative to UGCAUGU
- B17 — higher, 0.0128 KA relative to UGCAUGU
- B18 — higher, 0.0245 KA relative to UGCAUGU
- B19 — higher, 0.0153 KA relative to UGCAUGU
- B20 — higher, 0.0172 KA relative to UGCAUGU
